PKM2 inh: inhibitors of human pyruvate kinase M2; purified PKM2, ATP generation, Kinase-Glo luminescence; AID 1634; P14618; actives 0.058% (n = 260,000); Potency, µM (top dose mostly 57.5 µM), actives largely listed as inhibitors; further: nearly all actives have a fitted effect of over 60% in size
Target sequence (P14618 whole entry, looked up): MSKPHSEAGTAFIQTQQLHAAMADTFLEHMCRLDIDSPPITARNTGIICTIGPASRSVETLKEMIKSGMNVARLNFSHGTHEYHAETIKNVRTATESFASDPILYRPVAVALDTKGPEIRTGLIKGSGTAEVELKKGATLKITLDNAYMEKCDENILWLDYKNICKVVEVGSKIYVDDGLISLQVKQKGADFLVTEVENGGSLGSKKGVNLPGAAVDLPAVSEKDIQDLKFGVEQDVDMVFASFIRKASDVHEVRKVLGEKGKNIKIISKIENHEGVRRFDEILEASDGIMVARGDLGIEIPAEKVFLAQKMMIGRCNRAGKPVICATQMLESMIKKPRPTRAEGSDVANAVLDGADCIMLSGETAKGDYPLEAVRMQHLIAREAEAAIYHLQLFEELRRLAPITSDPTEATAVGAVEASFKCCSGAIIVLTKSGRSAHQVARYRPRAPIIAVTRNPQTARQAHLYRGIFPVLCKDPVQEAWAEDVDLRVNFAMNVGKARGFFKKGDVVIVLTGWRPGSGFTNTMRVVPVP
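Enzyme run at intermediate activity with final 0.1 mM ADP, 0.5 mM PEP (50 mM imidazole pH7.2, 50 mM KCl, 7 mM MgCl2), incubated 1 h at r.t. ATP formed read by Kinase-Glo luminescence, normalized to no-enzyme (full inhibition) and uninhibited wells.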
PKM2 inh CRC: dose-dependently blocks human pyruvate kinase M2 activity | shares compounds with PKM2 inh | purified hPK-M2, Kinase-Glo ATP luminescence, 1 h | Potency, µM (series often up to 57.5 µM), actives largely listed as inhibitors | actives 50% (n = 55) | AID 2263
PKM2 FLuc cs: blocks firefly luciferase, flagging PKM2 inhibitor artifacts; Kinase-Glo firefly luciferase, luminescence, 8 min; Potency, µM (highest dose often 57.5 µM), most hits filed as inhibitors; shares compounds with PKM2 inh; AID 2265; actives 30% (n = 55)
PKM2 LDH couple: PKM2 (human) inhibition, NADH coupled readout; shares compounds with PKM2 inh; purified hPK-M2, LDH-coupled NADH fluorescence kinetic; Potency, µM (top dose mostly 57.5 µM), actives largely listed as inhibitors; 55 tested, under 10 active; AID 2267
Each line names hits and unclear results; the compound was inactive in the other large screens (follow-up assays come after a bar, where shown). The sample as a whole holds a higher share of hits than the screen did. The call rests on the fitted dose curve; in most records, active means well fitted curve in the direction sought with a large enough effect; inconclusive means small, poorly fitted or top-dose-only effect, or another doubt; inactive means no such curve, though single readings can be large; an effect the other way counts as inactive or inconclusive.

Cc1n[nH]c(=O)nc1NCc1ccco1	none
CC(C)(C)NC(=O)C1CCC(CNc2c(N3CCCCC3)c(=O)c2=O)CC1 (configuration not stated)	none
COC(=O)c1ccc(CSc2nc3scc(-c4cccs4)c3c(=O)[nH]2)o1	none
Cc1cc(C)n2c(Nc3ccc4c(c3)OCCO4)c(-c3ccc(C)o3)nc2n1	none
Cc1occc1C(=O)O/N=C(\N)c1ccccc1	PKM2 inh 7.08µM
N/C(=N\OC(=O)CCCN1C(=O)c2ccccc2C1=O)c1ccccn1	none
Cc1ccc(Nc2c(-c3ccc(C)o3)nc3cccc(C)n23)cc1	none (no result: PKM2 inh) | PKM2 inh CRC inactive | PKM2 FLuc cs inactive | PKM2 LDH couple 6.51µM
CCN(Cc1ccncc1)S(=O)(=O)c1ccc(C(C)=O)cc1	none
O=C(c1ccc2c(=O)n3c(nc2c1)CCCCC3)N1CCN(C(c2ccccc2)c2ccccc2)CC1	none
N/C(=N\OC(=O)c1ccc(Cl)cc1)c1ccccn1	PKM2 inh 7.08µM
COc1ccc(-n2nnc3c(=O)n(CC(=O)Nc4cc(C)on4)cnc32)cc1	none
Cc1ccc(NS(=O)(=O)c2cc3c4c(cccc4c2)C(=O)NC3=O)cc1C	none
COCCOC(=O)/C(C#N)=C/c1cn(Cc2ccccc2)nc1-c1cccnc1	none
COC(=O)[C@@]1(Cc2ccc(OC)cc2)[C@H]2c3cc(C(=O)N4CCCC4)n(Cc4ccc(C)o4)c3C[C@H]2CN1C(=O)c1ccccc1	none
CCCN(C(=O)c1cc2c(s1)CCC2)c1c(N)n(Cc2ccccc2)c(=O)[nH]c1=O	none
COc1ccc(C(=O)Nc2c(C)cc(C)cc2C)cc1OC	none
O=C(Nc1ccc(-c2ccc3nncn3n2)cc1)c1ccc(Br)o1	none
Cc1ccc(C(=O)O/N=C(\N)c2ccccn2)c(C)c1	PKM2 inh 7.94µM
CCOC(=O)c1c(-c2ccc(C)o2)csc1NC(=S)NC(=O)N(C)C	none
O=c1[nH]c2ccc(N/C(=N/S(=O)(=O)c3ccccc3)c3ccccc3)cc2[nH]1	none
Cc1ccc2nc(-c3ccc(C)o3)c(Nc3ccccc3)n2c1	none (no result: PKM2 inh) | PKM2 inh CRC inactive | PKM2 FLuc cs inactive | PKM2 LDH couple inconclusive
Cc1cc(=O)[nH]c(NCCO)n1	none
CC(C)(C)OC(=O)NCCCCCc1nnc(SCC(=O)Nc2cccc(Cl)c2)o1	none
Cc1occc1C(=O)N/N=C/c1ccc(N(C)C)cc1	PKM2 inh 14.1µM
CCCn1c(N)c(C(=O)NS(=O)(=O)c2ccc(C)cc2)c(=O)n(C)c1=O	none
O=S(=O)(c1cccc2nsnc12)N1CCc2ccccc21	none
Cc1ccc2nc(-c3ccco3)c(Nc3ccccc3)n2c1	none (no result: PKM2 inh) | PKM2 inh CRC inactive | PKM2 FLuc cs inactive | PKM2 LDH couple inconclusive
COc1ccc(S(=O)(=O)Nc2ccc3c(c2)n(C)c(=O)n3C)cc1	none
CN1CCC(N(CCc2ccccc2)C(=O)CCC(=O)O)CC1	none
O=C(Nc1ccc(-n2cc(Br)cn2)cc1)c1ccncc1	none
CC(=O)Nc1sc(N/N=C/c2ccccc2F)nc1-c1ccc(C)cc1	none
CCC1=Nc2cc(C(=O)NCc3cccnc3)ccc2Sc2ccc(C)cc21	none
O=C(Nc1ccc(S(=O)(=O)Nc2nccs2)cc1)C1=NN(c2ccccc2)C(=O)CC1	none
Cc1ccc(-c2nc3cccc(C)n3c2Nc2ccc(F)cc2)o1	none (no result: PKM2 inh) | PKM2 inh CRC inactive | PKM2 FLuc cs inactive | PKM2 LDH couple 9.19µM
Cc1ccc(-c2nc3cnccn3c2Nc2ccc3c(c2)OCO3)o1	none
c1ccc2c(c1)ccc1nnc(SCc3ccc4c(c3)OCO4)n12	none
COc1cccc(NC(=O)CSc2nnc3cc(C)nc(N)n23)c1	none
COC(=O)Nc1c(-c2ccccc2)nc2ccccn12	none
O=C(N/N=C/c1ccc([N+](=O)[O-])o1)c1ccccc1NS(=O)(=O)c1cccs1	none
O=C1C=CC(=O)N1CCCCCCN1C(=O)C=CC1=O	PKM2 inh 10µM | PKM2 inh CRC 6.51µM | PKM2 FLuc cs inactive | PKM2 LDH couple inactive
COc1ccc(NC(=O)c2cc(-c3ccc(C)o3)nc3ccccc23)cc1OC	none
O=c1c2ccccc2nc(-c2ccco2)n1/N=C/c1ccccc1O	none
N#CC1=C(N)NC(SCC(=O)Nc2ccccc2)=C(C#N)C12CCCC2	none
CCOC(=O)c1ccc(NS(=O)(=O)c2cccc3nsnc23)cc1	none
COCCn1c(-c2ccccc2)cnc1SCC(=O)Nc1cccc2ccccc12	none
CC(NC(=O)CCCCCCN1C(=O)c2ccccc2C1=O)c1ccc2c(c1)CCCC2 (configuration not stated)	none
Cc1ccc(-c2cc(-c3ccc(Cl)cc3)c(C#N)c(N)n2)o1	none
COc1ccc(C(=O)Nc2cccc(OC)c2)cc1	PKM2 inh inconclusive | PKM2 inh CRC inconclusive | PKM2 FLuc cs inconclusive | PKM2 LDH couple inactive
c1coc(-c2nc3ccccc3nc2-c2ccco2)c1	none
Brc1cccc(C2CC(c3ccccc3)n3nnnc3N2)c1 (configuration not stated)	none
Fc1ccccc1-c1ccc(-c2nc3ccc(Cl)cn3c2Nc2ccc(Cl)cc2)o1	none (no result: PKM2 inh) | PKM2 inh CRC inactive | PKM2 FLuc cs inactive | PKM2 LDH couple inactive
Cc1ccc(-c2nc3ccccn3c2Nc2ccccc2)o1	none
CC(=O)N1CC=CC1(CC(C)C)C(=O)NCc1ccc(C)o1 (configuration not stated)	none
CCc1ccc(CCC(=O)Nc2ncc(Cc3ccccc3Cl)s2)o1	none
O=C(COc1ccccc1C(=O)N/N=C\c1ccc(O)c(O)c1)N/N=C/c1ccc(O)c(O)c1	none
Cc1occc1C(=O)N/N=C/c1ccc2c(c1)OCO2	PKM2 inh 5.62µM | PKM2 inh CRC 13µM | PKM2 FLuc cs 2.59µM | PKM2 LDH couple inactive
CS(=O)(=O)c1ccc(NCCc2ccc(S(N)(=O)=O)cc2)c([N+](=O)[O-])c1	none
COc1cccc(NC(=O)CSc2nnc(C)s2)c1	none
Cc1ccc(Nc2c(-c3ccc(C)o3)nc3cnccn23)cc1	none
Cc1csc(NC(=O)C2CCN(C(=O)CSc3nnc(C)n3Cc3ccccc3)CC2)n1	none
Cn1c(=O)n(C)c2cc(NS(=O)(=O)c3ccccc3[N+](=O)[O-])ccc21	none
CSc1cccc(NS(=O)(=O)c2ccc3c(c2)oc(=O)n3C)c1	none

Source: PubChem BioAssay (National Center for Advancing Translational Sciences (NCATS))
